The source made the active and inactive calls.

Assay [1] concerns PRMT1 (protein arginine N-methyltransferase 1). The assay is described as follows: small molecules binding arginine methyltransferase PRMT1 – biochemical, small-molecule microarray, 635 nm fluorescence, primary screen (AID 1088).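 Also: binding of Prmt1 protein to compounds spotted on small-molecule microarray slides.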 The conditions noted are these: higher = more signal.
The nature of assay [2]: growth effects on S. cerevisiae YJM789 – YJM789 clinical isolate, OD600, 24 h, basal, primary screen (AID 1089).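 Also: growth of clinical yeast isolate S. cerevisiae YJM 789 seeded 1000 cells per well; test concentration not given here.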 The conditions noted are these: higher = more signal, called active from +8 up or from −8 down.
Assay [3] is described as follows: S. pombe growth modifiers, basal conditions – strain 972, OD600, 24 h, no modulator, primary screen (AID 1090).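 Also: basal condition with compound alone and no growth modifier present; test concentration not given here.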 To be noted: S. pombe 972 growth, higher = more signal, called active from +8 up or from −8 down.
Assay [4] is described as follows: budding yeast growth modifiers under rapamycin – strain BY4716, OD600, 96 h, primary screen (AID 1091). Also: test concentration not given here. To be noted: S. cerevisiae BY4716 + rapamycin, higher = more signal, called active from +8 up or from −8 down.
The target of assay [5] is Torsin-1A-interacting protein 2 (Homo sapiens) (UniProt Q8NFQ8). The assay can be described thus: small molecules binding lysate-expressed LULL1 – cell lysate, human LULL1 lysate, 635/667 nm fluorescence, primary screen (AID 1092).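 Also: probe is lysate of COS7 cells overexpressing human LULL1; score merges per-feature 667 nm fluorescence with signal-to-noise.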 To be noted: small-molecule microarray, hLULL1 lysate binding, 635 nm fluorescence; higher = more signal.
Assay [6] in a line: optical density change of DRC41 E. coli – strain DRC41, OD650, 24 h, E. coli filamentation project, primary screen (AID 1093).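 Also: MC1000 strain lacking acrAB efflux and sulA so SOS filamentation is blocked; test concentration not given here.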 To be noted: E. coli DRC41 growth, higher = more signal, called active from +8 up or from −8 down.
The nature of assay [7]: probe aLefty2 binding to arrayed compounds – biochemical, biotinylated probe, 635/667 nm fluorescence, primary screen (AID 1094).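 Also: score merges spot fluorescence near 667 nm with spot signal-to-noise ratio.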 To be noted: small-molecule microarray, higher = more signal.
In assay [8] the test system is Noggin (protein binding on small-molecule microarray). The assay is described as follows: small molecules binding Noggin protein – biochemical, 635/667 nm fluorescence, primary screen (AID 1095).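 Also: score merges 667 nm feature fluorescence with signal to noise over triplicate slides.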 The conditions noted are these: 635 nm fluorescence, higher = more signal.
The target of assay [9] is Neurogenic locus notch homolog protein 3 (Homo sapiens) (UniProt Q9UM47). The assay is described as follows: small molecules binding NOTCH3 protein – biochemical, 635/667 nm fluorescence, primary screen (AID 1096). The conditions noted are these: small-molecule microarray, 635 nm fluorescence, higher = more signal.
Assay [10] in a line: probe aEGFR binding to arrayed compounds – biochemical, biotinylated probe, 635/667 nm fluorescence, primary screen (AID 1097).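 Also: probe is a biotinylated anti-EGFR antibody binding compounds printed on slides; score combines fluorescence near 667 nm and signal to noise of each spot.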 To be noted: small-molecule microarray, higher = more signal.
For assay [11], the system named is Plasmodium falciparum Sir2 (PF13_0152, Sir2A). The assay can be described thus: Plasmodium falciparum Sir2A binding compounds – biochemical, small-molecule microarray, 635 nm fluorescence, primary screen (AID 1098).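 Also: score merges spot fluorescence intensity with its signal-to-noise ratio.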 The conditions noted are these: fluorescence 635 nm, higher = more signal.
Assay [12] can be described thus: probe aDKK1 binding to arrayed compounds – biochemical, biotinylated probe, 635/667 nm fluorescence, primary screen (AID 1099).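 Also: score merges 667nm spot fluorescence with signal to noise across triplicate slides; reference of the scale not given here.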 The conditions noted are these: small-molecule microarray, higher = more signal.
Assay [13] can be described thus: probe aCHRDL2 binding to arrayed compounds – biochemical, biotinylated probe, 635/667 nm fluorescence, primary screen (AID 1100). The conditions noted are these: small-molecule microarray, higher = more signal.
Assay [14] is described as follows: change in splice reporter luminescence, either direction, cell-based, HEK293, spliceosome inhibition project, primary screen (AID 1101).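 Also: HEK293 cells carrying a splicing-competent luciferase reporter gene; test concentration not given here.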 The conditions noted are these: HEK293 splicing luciferase reporter, 24 h, higher = more signal, called active from +8 up or from −8 down. Background: A reporter such as luciferase makes a cellular process visible.
Assay [15] deals with Fibroblast growth factor 10 (Homo sapiens) (UniProt O15520). The assay can be described thus: compounds binding fibroblast growth factor 10 – biochemical, small-molecule microarray, 635 nm fluorescence, primary screen (AID 1102). To be noted: FGF10 binding, fluorescence 635 nm, higher = more signal.
The subject of assay [16] is glycogen synthase kinase-3 (GSK3A per assay name; protocol says GSK3B). The assay is described as follows: compounds binding glycogen synthase kinase-3 – biochemical, small-molecule microarray, 635 nm fluorescence, GSK3A, primary screen (AID 1103). Also: the record names both GSK3A and GSK3B. The conditions noted are these: fluorescence 635 nm, higher = more signal.
Assay [17] deals with Epidermal growth factor receptor (Homo sapiens) (UniProt P00533). The assay can be described thus: compounds binding epidermal growth factor receptor – biochemical, small-molecule microarray, 635 nm fluorescence, primary screen (AID 1104).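 Also: score merges 667 nm emission intensity with spot signal to noise over triplicate slides.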 The conditions noted are these: EGFR binding, higher = more signal.
Assay [18] addresses Follistatin-related protein 3 (Homo sapiens) (UniProt O95633). The assay is described as follows: compounds binding follistatin-related protein 3 – biochemical, small-molecule microarray, 635 nm fluorescence, primary screen (AID 1105).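 Also: score merges emission near 667 nm and signal to noise per printed spot across three slides.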 To be noted: FSTL3 binding, higher = more signal.
Assay [19] deals with Dickkopf-related protein 1 (Homo sapiens) (UniProt O94907). The assay can be described thus: small molecules binding DKK1 protein – biochemical, small-molecule microarray, 635 nm fluorescence scan, primary screen (AID 1106).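 Also: score merges emission near 667 nm with signal to noise over three replicate slides.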 The conditions noted are these: higher = more signal.
The test system of assay [20] is Inhibin beta A chain (activin A). The assay can be described thus: small molecules binding activin A – biochemical, small-molecule microarray, 635 nm fluorescence scan, primary screen (AID 1107).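 Also: mouse activin A protein probed at 4.33 µg/mL on printed slides; score merges bound-protein fluorescence near 667 nm with spot signal-to-noise.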 The conditions noted are these: INHBA, higher = more signal.

Epidermal growth factor receptor (Homo sapiens), sequence (P00533 whole entry, looked up): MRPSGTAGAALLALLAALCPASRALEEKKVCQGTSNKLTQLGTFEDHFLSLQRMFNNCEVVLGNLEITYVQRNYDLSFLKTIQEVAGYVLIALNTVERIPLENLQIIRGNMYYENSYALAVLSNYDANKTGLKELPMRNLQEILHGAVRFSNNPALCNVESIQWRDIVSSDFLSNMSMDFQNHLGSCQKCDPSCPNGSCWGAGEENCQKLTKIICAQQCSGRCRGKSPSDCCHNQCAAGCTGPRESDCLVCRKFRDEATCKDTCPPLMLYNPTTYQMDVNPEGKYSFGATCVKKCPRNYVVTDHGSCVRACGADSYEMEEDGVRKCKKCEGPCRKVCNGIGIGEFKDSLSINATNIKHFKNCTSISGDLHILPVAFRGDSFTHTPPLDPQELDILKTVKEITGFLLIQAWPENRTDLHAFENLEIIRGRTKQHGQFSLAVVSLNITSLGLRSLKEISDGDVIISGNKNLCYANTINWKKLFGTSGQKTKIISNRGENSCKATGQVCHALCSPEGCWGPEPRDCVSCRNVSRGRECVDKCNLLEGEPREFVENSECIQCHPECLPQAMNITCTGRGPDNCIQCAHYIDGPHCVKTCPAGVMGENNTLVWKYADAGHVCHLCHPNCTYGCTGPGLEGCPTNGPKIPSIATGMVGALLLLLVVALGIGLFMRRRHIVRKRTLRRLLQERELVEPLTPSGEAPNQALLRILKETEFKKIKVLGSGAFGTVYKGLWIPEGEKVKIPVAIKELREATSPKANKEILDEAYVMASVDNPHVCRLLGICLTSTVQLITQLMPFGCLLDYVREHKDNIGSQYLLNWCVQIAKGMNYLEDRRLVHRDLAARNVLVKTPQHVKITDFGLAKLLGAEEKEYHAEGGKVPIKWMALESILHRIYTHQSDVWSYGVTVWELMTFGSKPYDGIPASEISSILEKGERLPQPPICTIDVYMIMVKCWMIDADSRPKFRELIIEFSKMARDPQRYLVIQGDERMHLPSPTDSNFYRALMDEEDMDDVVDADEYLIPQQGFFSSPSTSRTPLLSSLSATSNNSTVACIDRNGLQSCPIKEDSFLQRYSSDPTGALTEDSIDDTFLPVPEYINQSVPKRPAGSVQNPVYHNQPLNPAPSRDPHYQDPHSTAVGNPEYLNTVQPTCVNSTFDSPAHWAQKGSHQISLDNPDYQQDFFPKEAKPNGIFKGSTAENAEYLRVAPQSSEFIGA
Fibroblast growth factor 10 (Homo sapiens), sequence (O15520 whole entry, looked up): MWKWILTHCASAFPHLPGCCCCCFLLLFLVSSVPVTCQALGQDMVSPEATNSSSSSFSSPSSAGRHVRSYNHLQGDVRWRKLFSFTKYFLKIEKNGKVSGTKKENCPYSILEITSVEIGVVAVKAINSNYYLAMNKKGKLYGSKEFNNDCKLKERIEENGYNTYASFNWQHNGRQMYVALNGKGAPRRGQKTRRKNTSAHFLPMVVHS
Follistatin-related protein 3 (Homo sapiens), sequence (O95633 whole entry, looked up): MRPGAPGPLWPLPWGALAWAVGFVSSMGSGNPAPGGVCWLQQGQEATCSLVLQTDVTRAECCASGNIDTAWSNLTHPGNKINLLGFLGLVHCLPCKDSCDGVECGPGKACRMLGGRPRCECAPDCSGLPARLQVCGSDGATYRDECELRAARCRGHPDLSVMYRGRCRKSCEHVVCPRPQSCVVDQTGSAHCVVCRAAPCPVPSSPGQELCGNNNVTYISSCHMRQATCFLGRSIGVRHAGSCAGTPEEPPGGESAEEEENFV
Torsin-1A-interacting protein 2 (Homo sapiens), sequence (Q8NFQ8 whole entry, looked up): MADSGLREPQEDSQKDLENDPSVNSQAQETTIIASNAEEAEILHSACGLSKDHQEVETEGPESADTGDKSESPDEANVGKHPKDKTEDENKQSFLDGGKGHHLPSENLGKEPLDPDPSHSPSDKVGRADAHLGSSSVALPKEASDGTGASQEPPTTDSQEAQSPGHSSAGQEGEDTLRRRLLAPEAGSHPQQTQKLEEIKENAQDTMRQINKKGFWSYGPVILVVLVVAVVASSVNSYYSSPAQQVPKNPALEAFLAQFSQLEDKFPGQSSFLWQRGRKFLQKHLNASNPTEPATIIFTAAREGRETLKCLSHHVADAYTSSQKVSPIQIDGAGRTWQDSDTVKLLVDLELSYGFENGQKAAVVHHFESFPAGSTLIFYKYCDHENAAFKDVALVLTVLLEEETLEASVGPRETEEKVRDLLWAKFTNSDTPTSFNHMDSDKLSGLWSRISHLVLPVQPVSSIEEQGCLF
Dickkopf-related protein 1 (Homo sapiens), sequence (O94907 whole entry, looked up): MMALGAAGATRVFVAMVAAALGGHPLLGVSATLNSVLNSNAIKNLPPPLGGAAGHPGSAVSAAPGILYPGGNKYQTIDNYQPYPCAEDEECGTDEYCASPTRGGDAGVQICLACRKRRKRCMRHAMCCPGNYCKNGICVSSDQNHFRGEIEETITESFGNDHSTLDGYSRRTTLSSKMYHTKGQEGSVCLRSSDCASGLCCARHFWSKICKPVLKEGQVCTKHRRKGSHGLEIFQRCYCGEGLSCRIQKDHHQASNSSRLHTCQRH
Neurogenic locus notch homolog protein 3 (Homo sapiens), sequence (Q9UM47 whole entry, looked up): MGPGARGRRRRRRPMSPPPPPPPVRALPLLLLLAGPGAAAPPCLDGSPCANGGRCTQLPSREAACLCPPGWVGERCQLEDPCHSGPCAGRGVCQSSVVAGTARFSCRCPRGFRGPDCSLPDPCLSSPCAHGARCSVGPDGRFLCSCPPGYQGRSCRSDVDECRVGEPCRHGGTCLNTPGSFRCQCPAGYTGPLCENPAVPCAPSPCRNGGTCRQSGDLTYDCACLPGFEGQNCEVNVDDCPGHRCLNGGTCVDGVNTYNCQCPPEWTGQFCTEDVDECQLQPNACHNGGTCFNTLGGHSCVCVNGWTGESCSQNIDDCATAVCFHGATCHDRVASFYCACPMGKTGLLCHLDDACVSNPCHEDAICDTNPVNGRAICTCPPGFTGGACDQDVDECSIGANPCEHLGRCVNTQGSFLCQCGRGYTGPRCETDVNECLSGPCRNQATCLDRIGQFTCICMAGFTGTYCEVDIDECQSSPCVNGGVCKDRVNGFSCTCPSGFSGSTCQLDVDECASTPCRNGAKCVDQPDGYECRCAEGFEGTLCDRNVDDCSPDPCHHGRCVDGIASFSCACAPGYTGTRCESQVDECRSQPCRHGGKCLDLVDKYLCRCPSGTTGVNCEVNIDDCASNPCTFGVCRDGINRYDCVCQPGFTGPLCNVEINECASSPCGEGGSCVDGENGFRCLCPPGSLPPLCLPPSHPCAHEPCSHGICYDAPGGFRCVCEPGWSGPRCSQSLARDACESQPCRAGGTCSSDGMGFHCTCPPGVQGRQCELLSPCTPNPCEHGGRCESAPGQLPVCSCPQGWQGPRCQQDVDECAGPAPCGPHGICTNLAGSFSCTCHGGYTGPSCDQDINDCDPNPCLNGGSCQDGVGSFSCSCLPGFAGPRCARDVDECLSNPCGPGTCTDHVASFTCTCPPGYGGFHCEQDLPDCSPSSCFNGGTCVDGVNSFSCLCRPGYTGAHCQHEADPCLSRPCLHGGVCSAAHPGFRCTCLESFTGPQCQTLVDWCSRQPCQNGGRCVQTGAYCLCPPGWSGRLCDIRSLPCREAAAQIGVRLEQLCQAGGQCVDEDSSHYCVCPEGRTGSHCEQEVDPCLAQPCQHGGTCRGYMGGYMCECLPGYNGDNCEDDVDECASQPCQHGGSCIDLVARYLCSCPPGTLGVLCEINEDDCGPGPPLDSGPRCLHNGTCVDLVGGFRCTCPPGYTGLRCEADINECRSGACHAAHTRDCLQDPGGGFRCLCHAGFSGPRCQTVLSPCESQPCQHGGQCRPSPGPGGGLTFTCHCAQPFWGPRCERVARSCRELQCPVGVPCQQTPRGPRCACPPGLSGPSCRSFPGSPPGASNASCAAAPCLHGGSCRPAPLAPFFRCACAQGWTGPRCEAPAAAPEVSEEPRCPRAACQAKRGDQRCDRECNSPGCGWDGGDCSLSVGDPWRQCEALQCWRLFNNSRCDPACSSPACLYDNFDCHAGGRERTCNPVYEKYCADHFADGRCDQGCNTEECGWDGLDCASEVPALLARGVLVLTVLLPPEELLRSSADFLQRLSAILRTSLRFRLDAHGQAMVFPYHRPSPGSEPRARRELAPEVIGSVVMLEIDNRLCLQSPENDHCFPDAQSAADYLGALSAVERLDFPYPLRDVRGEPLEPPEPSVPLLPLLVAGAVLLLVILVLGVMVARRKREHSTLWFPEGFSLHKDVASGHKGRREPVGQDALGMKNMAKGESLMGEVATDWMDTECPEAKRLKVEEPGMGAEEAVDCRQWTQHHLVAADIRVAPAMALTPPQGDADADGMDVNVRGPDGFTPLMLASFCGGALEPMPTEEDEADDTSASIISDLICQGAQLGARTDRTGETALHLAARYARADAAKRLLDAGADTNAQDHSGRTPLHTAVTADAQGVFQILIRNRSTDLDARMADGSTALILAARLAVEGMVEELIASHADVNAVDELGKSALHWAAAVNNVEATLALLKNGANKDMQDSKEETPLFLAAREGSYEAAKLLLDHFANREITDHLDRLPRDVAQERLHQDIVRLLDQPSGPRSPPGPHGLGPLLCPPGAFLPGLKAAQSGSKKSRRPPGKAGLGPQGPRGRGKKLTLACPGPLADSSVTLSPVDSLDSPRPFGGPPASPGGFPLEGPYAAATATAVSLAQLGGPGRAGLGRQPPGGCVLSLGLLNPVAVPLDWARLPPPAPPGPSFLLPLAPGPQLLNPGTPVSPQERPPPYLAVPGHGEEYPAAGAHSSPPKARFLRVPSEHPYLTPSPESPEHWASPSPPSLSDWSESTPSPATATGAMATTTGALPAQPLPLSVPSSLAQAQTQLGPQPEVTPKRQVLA

Turning to `CC(C)CON=C1C[C@@H](O)[C@@H](O)[C@@H]2[C@@H]3C(=O)N(C4CCCCC4)C(=O)[C@@H]3CC[C@@H]12`, the composite z-score in [1] was -0.0785; in assay [5], 1.64; in assay [7] it was -0.302; in [8], 0.0295; in [9], -0.519; in assay [10], -0.154. For the same molecule, the composite z-score in assay [11] is 1.17; in [12] it was -0.22; in assay [13] it was -0.198; in [15] it was -0.0852; in assay [16], -0.925; in assay [17], -0.305. Besides, the composite z-score in [18] is -0.504; in assay [19], -0.607; in assay [20], -0.164. The z-score is 0.4 (inactive) in assay [2]; -0.513 (inactive) in assay [3]; 0.423 (inactive) in assay [4]; -0.233 (inactive) in [6]; 0.353 (inactive) in assay [14].
As for `CCOC(=O)[C@H](Cc1ccccc1)NC(=O)CCC1CC(OC(=O)NCCc2ccc(F)cc2)CC2(CCCC(COC(=O)NCCc3ccccc3OC)O2)O1` (stereo not given in full), the composite z-score in assay [1] was 1.4; in assay [5], 2.18; in assay [7], -0.157; in [8], 0.955; in [9], 1.13; in [10], 0.0846. In addition, the composite z-score in [11] was 1.14; in [12] it was -0.275; in [13], -0.556; in assay [15] it was 1.06; in assay [16], 1.28; in [17], 0.42. The composite z-score in assay [18] was 0.857; in assay [19] it was 0.782; in assay [20], -0.314. Also, the z-score in assay [2] is -0.053 (inactive); in assay [3] it was 0.932 (inactive); in assay [4] it was 0.785 (inactive); in assay [6] it was -0.715 (inactive); in assay [14], -0.0644 (inactive).
As for `CC=CC1=C(CO)C(=O)[C@@H]2O[C@@H]2C1=O`, the composite z-score in assay [1] is 0.114; in [5] it was -1.02; in assay [7], -0.199; in [8], 1.58; in assay [9], 0.406; in assay [10], 0.0083. For the same molecule, the composite z-score was 0.148 in [11]; -0.703 in [12]; -1.79 in assay [13]; 0.799 in [15]; 0.571 in assay [16]; 1.01 in [17]. Moreover, the figures for the composite z-score in [18], in assay [19] and in assay [20] were 1.17, 1.57 and 1.49, respectively. Further, the z-score in assay [2] was -0.767 (inactive); in assay [3], -0.738 (inactive); in [4], -0.624 (inactive); in [6] it was 0.199 (inactive); in assay [14], -0.546 (inactive).
Consider `CC(CCN1CCCCc2nc(C)c(C)cc21)=NO[C@@H](C)c1cn([C@H](CO)Cc2ccccc2)nn1`, for which the composite z-score in assay [1] is 1.03; in [5], 1.16; in [7], -0.0383; in assay [8], 0.377; in assay [9] it was 0.474; in assay [10], 0.0317. In addition, the composite z-score in assay [11] was 0.683; in [12] it was -0.217; in assay [13], -0.46; in assay [15] it was 0.0253; in assay [16] it was 0.54; in assay [17], 0.593. Further, the composite z-score was found to be 0.902 in assay [18], 1.17 in assay [19] and 0.788 in [20]. For the same molecule, the z-score is 0.725 (inactive) in assay [2]; -0.0001 (inactive) in assay [3]; 0.17 (inactive) in assay [4]; 0.457 (inactive) in assay [6]; 0.16 (inactive) in assay [14].
Turning to `O=c1n(Cc2cc3c(cc2Cl)OCO3)c(=O)n2n1CC[C@@H]1C(=NOCc3ccccc3)[C@H]3O[C@H]3[C@@H](O)[C@@H]12`, the composite z-score in assay [1] is 0.499; in assay [5], -0.056; in assay [7] it was -0.0963; in assay [8], 0.498; in [9], 0.68; in [10], -0.0371. The composite z-score in [11] is 0.172; in assay [12], 0.87; in [13], -0.546; in assay [15] it was 0.531; in assay [16], 0.432; in [17] it was 0.452. Besides, the composite z-score in [18] is 0.587; in assay [19], 0.669; in assay [20] it was 0.111. In addition, the z-score is -1.97 (inactive) in assay [2]; -1.25 (inactive) in assay [3]; -0.756 (inactive) in [4]; -0.363 (inactive) in [6]; -1 (inactive) in [14].

(Values after PubChem BioAssay.)
